Targets include RELARELA (p65 homodimer) (Homo sapiens, UniProt Q04206 1-307); p50p50 homodimer (Homo sapiens, UniProt P19838 7-356); RELB subunit;p50 subunit (Homo sapiens;Homo sapiens, UniProt Q01201;P19838 120-401;7-356).
Common to all, as to assay: protein binding microarray; high values mean tight binding
Conditions in all cases: dsDNA, one strand shown

For a further experiment, the target named is T1, p52p52 homodimer (Homo sapiens, UniProt Q00653 4-332).
T1 sequence: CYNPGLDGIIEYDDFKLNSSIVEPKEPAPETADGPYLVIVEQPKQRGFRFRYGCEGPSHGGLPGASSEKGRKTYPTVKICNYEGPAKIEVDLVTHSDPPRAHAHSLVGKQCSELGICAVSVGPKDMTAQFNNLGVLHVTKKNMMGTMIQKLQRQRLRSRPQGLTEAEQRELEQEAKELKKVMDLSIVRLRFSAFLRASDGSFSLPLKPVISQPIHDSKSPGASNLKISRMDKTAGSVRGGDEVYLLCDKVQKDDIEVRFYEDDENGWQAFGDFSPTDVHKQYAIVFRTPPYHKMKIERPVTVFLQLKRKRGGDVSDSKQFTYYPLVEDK

Experiment [1] concerns the target RELA (p65) subunit of heterodimer;p50 subunit (Homo sapiens;Homo sapiens, UniProt Q04206;P19838 1-307;7-356).
For experiment [2], the target named is RELA (p65) subunit of heterodimer;p52 subunit (Homo sapiens;Homo sapiens, UniProt Q04206;Q00653 1-307;4-332).
For a further experiment, the target named is T2, RELB subunit;p52 subunit (Homo sapiens;Homo sapiens, UniProt Q01201;Q00653 120-401;4-332).
T2 sequence 1: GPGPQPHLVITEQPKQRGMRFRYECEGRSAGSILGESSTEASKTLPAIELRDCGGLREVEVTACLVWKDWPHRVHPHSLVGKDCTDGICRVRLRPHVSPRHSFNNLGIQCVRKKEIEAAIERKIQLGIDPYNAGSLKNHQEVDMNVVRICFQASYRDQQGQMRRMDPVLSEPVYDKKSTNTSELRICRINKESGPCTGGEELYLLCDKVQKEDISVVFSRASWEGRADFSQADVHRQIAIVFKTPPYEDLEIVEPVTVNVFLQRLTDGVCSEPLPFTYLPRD
T2 sequence 2: T1 sequence

Experiment [3] deals with C-Rel subunit;p50 subunit (Homo sapiens;Homo sapiens, UniProt Q04864;P19838 1-285;7-356).
Experiment [4] has as its target T3, C-Rel subunit;p52 subunit (Homo sapiens;Homo sapiens, UniProt Q04864;Q00653 1-285;4-332).
T3 sequence 1: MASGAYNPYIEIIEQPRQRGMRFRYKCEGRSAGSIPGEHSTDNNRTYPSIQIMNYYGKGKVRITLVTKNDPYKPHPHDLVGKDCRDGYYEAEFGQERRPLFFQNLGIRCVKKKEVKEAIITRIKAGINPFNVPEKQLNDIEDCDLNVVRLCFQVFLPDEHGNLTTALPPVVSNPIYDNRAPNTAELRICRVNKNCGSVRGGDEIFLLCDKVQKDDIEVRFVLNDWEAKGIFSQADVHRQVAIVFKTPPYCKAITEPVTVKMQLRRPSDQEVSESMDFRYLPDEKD
T3 sequence 2: T1 sequence

Sequence of p50p50 homodimer (P19838 7-356): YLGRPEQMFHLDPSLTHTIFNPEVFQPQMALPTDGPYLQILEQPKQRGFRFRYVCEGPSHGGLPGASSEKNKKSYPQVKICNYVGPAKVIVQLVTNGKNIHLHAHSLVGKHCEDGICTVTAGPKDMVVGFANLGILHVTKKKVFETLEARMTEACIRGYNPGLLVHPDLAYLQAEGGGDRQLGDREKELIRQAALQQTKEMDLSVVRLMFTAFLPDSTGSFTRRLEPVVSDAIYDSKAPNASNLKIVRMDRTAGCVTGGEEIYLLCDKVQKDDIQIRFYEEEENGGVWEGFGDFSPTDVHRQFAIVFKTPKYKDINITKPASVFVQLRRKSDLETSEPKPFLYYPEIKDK
Sequence of RELARELA (p65 homodimer) (Q04206 1-307): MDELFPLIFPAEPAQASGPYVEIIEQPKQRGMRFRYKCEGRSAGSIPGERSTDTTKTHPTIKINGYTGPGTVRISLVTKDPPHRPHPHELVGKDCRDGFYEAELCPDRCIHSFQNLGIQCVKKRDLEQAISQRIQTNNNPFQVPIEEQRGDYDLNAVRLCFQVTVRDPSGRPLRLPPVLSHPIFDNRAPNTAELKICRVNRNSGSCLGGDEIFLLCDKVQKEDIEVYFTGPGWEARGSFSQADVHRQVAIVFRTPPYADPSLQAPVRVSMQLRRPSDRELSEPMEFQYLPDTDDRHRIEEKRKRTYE
Sequence of RELA (p65) subunit of heterodimer;p50 subunit (Q04206 1-307, chain 1 of 2): as the sequence (Q04206 1-307) above
Sequence of RELA (p65) subunit of heterodimer;p50 subunit (P19838 7-356, chain 2 of 2): as the sequence (P19838 7-356) above

Consider CGGTTATCCCT, for which the binding signal with RELARELA (p65 homodimer) turned out to be 0.134 z-score; with p50p50 homodimer it was 0.215 z-score; with p52p52 homodimer it was 0.38 z-score; in experiment [1] it was 0.0537 z-score; in experiment [2], 0.272 z-score; with RELB subunit;p50 subunit, 0.229 z-score. For the same sequence, the binding signal with RELB subunit;p52 subunit is 0.321 z-score; in experiment [3], 0.223 z-score; in experiment [4], 0.381 z-score.

On to GAAAATATCCT, for which the binding signal with RELARELA (p65 homodimer) was -0.0981 z-score; with p50p50 homodimer it was -1.17 z-score; with p52p52 homodimer, -0.53 z-score; in [1], -0.742 z-score; in [2] it was -0.608 z-score; with RELB subunit;p50 subunit, -1.05 z-score. Moreover, the values for the binding signal (in the experiment with RELB subunit;p52 subunit; in experiment [3]; in experiment [4]) were -0.797 z-score, -0.995 z-score and -0.675 z-score, respectively.

Consider CAGGTTACCCC, for which the binding signal in the experiment with RELARELA (p65 homodimer) came to 0.269 z-score; with p50p50 homodimer it was 0.178 z-score; with p52p52 homodimer, 0.0851 z-score; in experiment [1], 0.345 z-score; in [2] it was 0.253 z-score; in the experiment with RELB subunit;p50 subunit, 0.443 z-score. Further, the binding signal in the experiment with RELB subunit;p52 subunit worked out at 0.629 z-score; in experiment [3] it was 0.552 z-score; in [4] it was 0.49 z-score.

Take CGATAAGCCCC: the binding signal with RELARELA (p65 homodimer) was -0.417 z-score; with p50p50 homodimer, 0.756 z-score; in the experiment with p52p52 homodimer, 0.22 z-score; in [1] it was 0.383 z-score; in [2], 0.238 z-score; in the experiment with RELB subunit;p50 subunit, 0.334 z-score. In addition, the binding signal came out at 0.409 z-score with RELB subunit;p52 subunit, 0.25 z-score in experiment [3] and 0.31 z-score in experiment [4].

For GGAATTACCCC, the binding signal with RELARELA (p65 homodimer) is 2.91 z-score; in the experiment with p50p50 homodimer, 0.961 z-score; with p52p52 homodimer, 1.76 z-score; in experiment [1], 1.92 z-score; in [2], 2.08 z-score; in the experiment with RELB subunit;p50 subunit it was 1.18 z-score. Also, the binding signal with RELB subunit;p52 subunit worked out at 1.85 z-score; in experiment [3], 1.44 z-score; in experiment [4], 2.35 z-score.

AGATTACTCCT: the binding signal was -0.0935 z-score with RELARELA (p65 homodimer); -1.24 z-score with p50p50 homodimer; -0.548 z-score in the experiment with p52p52 homodimer; -0.691 z-score in [1]; -0.875 z-score in experiment [2]; -1.01 z-score with RELB subunit;p50 subunit. Also, the results for the binding signal (in the experiment with RELB subunit;p52 subunit; in experiment [3]; in experiment [4]) were -0.843 z-score, -1.01 z-score and -0.848 z-score, respectively.

Regarding CGGGTCCTCCC, the binding signal in the experiment with RELARELA (p65 homodimer) is -0.107 z-score; with p50p50 homodimer it was -0.467 z-score; with p52p52 homodimer, -0.154 z-score; in [1], -0.451 z-score; in experiment [2] it was -0.038 z-score; with RELB subunit;p50 subunit it was -0.526 z-score. The binding signal is -0.335 z-score in the experiment with RELB subunit;p52 subunit, -0.324 z-score in experiment [3] and 0.0736 z-score in [4].

Regarding GGAAGCCTCCC, the binding signal with RELARELA (p65 homodimer) is -0.446 z-score; with p50p50 homodimer, -1.14 z-score; in the experiment with p52p52 homodimer, -0.595 z-score; in experiment [1] it was -0.524 z-score; in experiment [2] it was -0.721 z-score; with RELB subunit;p50 subunit it was -0.789 z-score. The binding signal with RELB subunit;p52 subunit was -0.717 z-score; in [3], -0.888 z-score; in experiment [4], -0.726 z-score.

Regarding CAGTTCTTCCC, the binding signal with RELARELA (p65 homodimer) was 1.2 z-score; with p50p50 homodimer, -0.0833 z-score; with p52p52 homodimer, -0.0924 z-score; in experiment [1], 0.385 z-score; in experiment [2], 0.0986 z-score; with RELB subunit;p50 subunit, -0.231 z-score. In addition, the figures for the binding signal (with RELB subunit;p52 subunit; in experiment [3]; in experiment [4]) were -0.179 z-score, 0.641 z-score and 0.366 z-score, respectively.

CAAGGTATCCC: the binding signal is -0.591 z-score with RELARELA (p65 homodimer); -0.9 z-score with p50p50 homodimer; -0.296 z-score with p52p52 homodimer; -0.874 z-score in [1]; -0.575 z-score in experiment [2]; -0.488 z-score in the experiment with RELB subunit;p50 subunit. Further, the binding signal in the experiment with RELB subunit;p52 subunit is -0.446 z-score; in experiment [3] it was -0.834 z-score; in experiment [4] it was -0.451 z-score.

For the sequence GAGATAGTCCT, the binding signal is -0.228 z-score in the experiment with RELARELA (p65 homodimer); -0.791 z-score with p50p50 homodimer; -0.575 z-score with p52p52 homodimer; -0.973 z-score in experiment [1]; -0.809 z-score in experiment [2]; -0.986 z-score with RELB subunit;p50 subunit. Also, the binding signal in the experiment with RELB subunit;p52 subunit is -0.865 z-score; in experiment [3], -1.2 z-score; in [4], -0.764 z-score.

Take CAGAGTGTCCC: the binding signal with RELARELA (p65 homodimer) turned out to be 0.916 z-score; with p50p50 homodimer it was 0.0211 z-score; with p52p52 homodimer, 0.161 z-score; in [1], 0.185 z-score; in experiment [2] it was 0.144 z-score; in the experiment with RELB subunit;p50 subunit it was 0.304 z-score. Moreover, the figures for the binding signal (with RELB subunit;p52 subunit; in [3]; in experiment [4]) were 0.434 z-score, 0.274 z-score and 0.221 z-score, respectively.

Consider CAGTAGACCCC, for which the binding signal is -0.444 z-score in the experiment with RELARELA (p65 homodimer); -0.398 z-score with p50p50 homodimer; -0.423 z-score in the experiment with p52p52 homodimer; -0.397 z-score in experiment [1]; -0.485 z-score in experiment [2]; -0.472 z-score with RELB subunit;p50 subunit. Moreover, the values for the binding signal (with RELB subunit;p52 subunit; in [3]; in [4]) were -0.384 z-score, -0.501 z-score and -0.439 z-score, respectively.

As to CGATTAACCCT, the binding signal was -0.485 z-score with RELARELA (p65 homodimer); -0.551 z-score in the experiment with p50p50 homodimer; -0.421 z-score with p52p52 homodimer; -0.497 z-score in experiment [1]; -0.556 z-score in [2]; -0.691 z-score with RELB subunit;p50 subunit. The binding signal in the experiment with RELB subunit;p52 subunit was -0.624 z-score; in experiment [3], -0.83 z-score; in experiment [4], -0.644 z-score.

For the sequence GAGGGATTCCT, the binding signal with RELARELA (p65 homodimer) was found to be 0.218 z-score; with p50p50 homodimer, 0.321 z-score; in the experiment with p52p52 homodimer, 0.87 z-score; in experiment [1], 0.254 z-score; in experiment [2] it was 0.589 z-score; with RELB subunit;p50 subunit, 0.159 z-score. Further, the binding signal is 0.491 z-score with RELB subunit;p52 subunit, 0.376 z-score in experiment [3] and 0.538 z-score in [4].

Take AAGGTCCCCCC: the binding signal is -0.0871 z-score with RELARELA (p65 homodimer); 1.12 z-score in the experiment with p50p50 homodimer; 0.844 z-score with p52p52 homodimer; 1.52 z-score in [1]; 1.1 z-score in experiment [2]; 1.51 z-score with RELB subunit;p50 subunit. For the same sequence, the binding signal in the experiment with RELB subunit;p52 subunit is 1.74 z-score; in experiment [3], 1.34 z-score; in [4], 0.964 z-score.

Values taken from paper PMC3218832.
